The record followed here is PubChem BioAssay (Tox21).

Results filed as inconclusive are left out. Unmarked numbers belong to inactive results. Active and inactive are the calls of the source. Unless noted, calls follow the shape of the dose curve; as a rule, active = well fitted curve in the direction sought with a large enough effect in the repeat runs; inconclusive = weak or mixed curves; inactive = no such curve, though single readings can be large; an effect the other way counts as inactive or inconclusive.

The nature of assay [1]: qHTS assay to identify small molecule agonists of the vitamin D receptor (VDR) signaling pathway - cell viability counter screen (AID 743224). Also: series mostly up to about 63 µM; % is scaled to controls: 0 for no effect and ±100 for the full control effect; nearly all actives have a fitted effect of over 50% in size. A digest of the protocol: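 Cells: VDR-bla, 2,000/well, settled 4 h. Treatment: compounds in DMSO, 16 h, 37C/5% CO2. Readout: CellTiter-Glo luminescence after 30 min RT.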
In general terms: Quantitative high-throughput screening tests each substance at several concentrations.

Assay [2] can be described thus: qHTS assay to identify small molecule antagonists of the vitamin D receptor (VDR) signaling pathway - cell viability counter screen (AID 743225). Also: % is scaled to controls: 0 for no effect and ±100 for the full control effect; nearly all actives have a fitted effect of over 50% in size. In outline:
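Parallel cytotoxicity test: VDR-UAS-bla HEK 293T, 3 nM (final) 1-alpha,25-dihydroxyvitamin D3 with test compound, 16 h, 37C. Endpoint is CellTiter-Glo luminescence in the same wells.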

Assay [3] is described as follows: qHTS assay to identify small molecule agonists of the NFkB signaling pathway (AID 1159509; active = well fitted curve in the direction sought with a large enough effect in the signal ratio in the repeat runs, not every such curve was filed as active; the % refers to the signal ratio; also: series mostly up to about 61 µM; % is scaled to controls: 0 for no effect and ±100 for the full control effect). A digest of the protocol:
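Beta-lactamase reporter assay run in quantitative high-throughput format on an NF-kB-responsive ME-180 line, with 5 hr compound treatment and a FRET-based blue/green fluorescence readout.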

Assay [4] can be described thus: qHTS assay to identify small molecule agonists of the NFkB signaling pathway - cell viability counter screen (AID 1159515; calls by dose curve; also: series mostly up to about 61 µM; % is scaled to controls: 0 for no effect and ±100 for the full control effect; nearly all actives have a fitted effect of over 55% in size). In outline: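 Cells are seeded (2,000 NFkB-bla ME-180 per well), rested overnight, and dosed with DMSO-dissolved compounds for 5 hr at 37 C. Viability is then read by CellTiter-Glo luminescence after 30 min at room temperature.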
Assay [5] is described as follows: qHTS assay to identify small molecule agonists of the endoplasmic reticulum stress response signaling pathway (AID 1159516; active = well fitted activation curve with a large enough effect in the signal ratio in the repeat runs, not every such curve was filed as active; the % refers to the signal ratio; also: % is scaled to controls: 0 for no effect and ±100 for the full control effect). A digest of the protocol:
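Cells are seeded at 1,500 per well and incubated overnight. Compounds in DMSO are added for 5 hr at 37 C, then beta-lactamase FRET substrate for 2 hr at room temperature, and fluorescence at 460 and 530 nm is measured.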

A short description of assay [6]: qHTS assay to identify small molecule agonists of the endoplasmic reticulum stress response signaling pathway - cell viability counter screen (AID 1159517; calls by dose curve;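 also: HeLa cells carrying an ER stress response element beta-lactamase reporter; series mostly up to about 61 µM; % is scaled to controls: 0 for no effect and ±100 for the full control effect; nearly all actives have a fitted effect of over 50% in size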). A digest of the protocol:
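After overnight attachment, ESRE-bla HeLa cells were treated with Tox21 library compounds for 5 hr. CellTiter-Glo luminescence, read 30 min post-addition at room temperature, reported viability.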

Assay [7] can be described thus: qHTS assay to identify small molecule antagonists of the retinoid-related orphan receptor gamma (ROR-gamma) signaling pathway - cell viability counter screen (AID 1159520). Also: % is scaled to controls: 0 for no effect and ±100 for the full control effect; nearly all actives have a fitted effect of over 50% in size. A digest of the protocol: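 Cytotoxicity was read from cellular ATP (CellTiter-Glo luminescence) after 16 hr at 37 C with 1 uM doxycycline induction. The inducer was added 2 hr after compound transfer to Tet-on ROR gamma CHO cells.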

Assay [8] concerns the target Nuclear receptor ROR-gamma (Homo sapiens) (UniProt P51449). Put plainly: qHTS assay to identify small molecule antagonists of the retinoid-related orphan receptor gamma (ROR-gamma) signaling pathway (AID 1159521). In outline:
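Decreased RORE-driven luciferase luminescence indicates antagonism. Tet-on RORγ CHO cells received compound, then 1 uM final doxycycline 2 h later; signal read after 16 h incubation.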

A short description of assay [9]: qHTS assay to identify small molecule agonists of the AP-1 signaling pathway - cell viability counter screen (AID 1159525; calls by dose curve; also: nearly all actives have a fitted effect of over 55% in size). In outline: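 Intracellular ATP by Cell Titer Glo luminescence (30 min, RT) in the same ME-180 AP-1-bla wells after the 5 h compound exposure at 37 °C. Normalised to tetra n-octyl ammonium bromide and DMSO controls.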
The nature of assay [10]: qHTS assay to identify small molecule agonists of the AP-1 signaling pathway (AID 1159526; calls by dose curve; also: % is scaled to controls: 0 for no effect and ±100 for the full control effect).
Assay [11] concerns the target Retinoic acid receptor RXR-alpha (Homo sapiens) (UniProt P19793). Put plainly: qHTS assay to identify small molecule agonists of the RXR signaling pathway (AID 1159527; calls by dose curve; also: % is scaled to controls: 0 for no effect and ±100 for the full control effect; nearly all actives have a fitted effect of over 35% in size). A digest of the protocol: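 16 hr incubation of compound-treated RXR-alpha-UAS-bla HEK 293T cells (2% charcoal-stripped FBS, 37 C) preceded a 2 hr room-temperature LiveBLAzer FRET substrate step and blue/green fluorescence measurement.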

Assay [12] can be described thus: qHTS assay to identify small molecule agonists of the RXR signaling pathway - cell viability counter screen (AID 1159529). In outline:
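In this parallel viability measure, GeneBLAzer RXR-alpha HEK 293T cells (2% charcoal-stripped FBS) were given a 5 hr preincubation, treated with compounds 16 hr at 37 C, and read by CellTiter-Glo luminescence.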

A short description of assay [13]: qHTS assay to identify small molecule antagonists of the retinoid acid receptor (RAR) signaling pathway - cell viability counter screen (AID 1159551). Also: % is scaled to controls: 0 for no effect and ±100 for the full control effect; nearly all actives have a fitted effect of over 35% in size. A digest of the protocol:
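Cells (C3RL4) are plated, incubated overnight, dosed with compound in DMSO, then given retinol at 1 uM final. After 6 h at 37 C, CellTiter-Glo is added and luminescence read following 30 min at room temperature.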

Assay [14] is described as follows: qHTS assay to identify small molecule agonists of the retinoic acid receptor (RAR) signaling pathway (AID 1159553). Also: potency is read from the fitted curve at half-maximal effect. As to activation: % is scaled to controls: 0 for no effect and ±100 for the full control effect. In outline: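 Seed C3RL4 reporter cells at 1,000 per well and incubate overnight at 37 C. Add compounds in DMSO, incubate 6 hr. Add luciferase reagent, wait 30 min at room temperature, read luminescence.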
The nature of assay [15]: qHTS assay to identify small molecule antagonists of the retinoic acid receptor (RAR) signaling pathway (AID 1159552). In outline:
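C3RL4 RARE-luc cells, overnight plating; retinol 1 uM final added right after compound; 6 hr 37 C; luciferase read at 30 min RT.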

Sequence of Retinoic acid receptor RXR-alpha (Homo sapiens) (P19793 whole entry, looked up): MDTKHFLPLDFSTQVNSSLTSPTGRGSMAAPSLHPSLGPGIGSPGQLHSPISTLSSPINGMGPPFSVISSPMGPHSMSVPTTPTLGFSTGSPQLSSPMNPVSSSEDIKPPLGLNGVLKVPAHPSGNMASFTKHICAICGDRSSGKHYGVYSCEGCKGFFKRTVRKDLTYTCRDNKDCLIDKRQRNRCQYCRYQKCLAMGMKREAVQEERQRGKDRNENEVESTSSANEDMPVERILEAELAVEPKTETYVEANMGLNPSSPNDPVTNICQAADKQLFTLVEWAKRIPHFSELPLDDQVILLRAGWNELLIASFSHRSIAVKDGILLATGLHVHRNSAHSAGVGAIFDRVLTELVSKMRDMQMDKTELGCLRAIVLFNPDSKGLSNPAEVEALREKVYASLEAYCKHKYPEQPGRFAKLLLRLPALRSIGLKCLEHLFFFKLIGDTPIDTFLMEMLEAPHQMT

`COc1ccc(S(=O)(=O)N2c3ccc(Cl)cc3[C@@](O)(c3ccccc3Cl)[C@H]2C(=O)N2CCC[C@@H]2C(N)=O)cc1OC`: the Potency entry in assay [1], in assay [6], in assay [11] and in assay [14] was “inactive” each time. In addition, the molecule was called inactive in assay [2], in [3], in assay [4], in assay [5], in assay [7] and in assay [8]. Also, the outcome in [9], in [10], in assay [12] and in assay [13] was inactive.
Consider `CCCCOC(=O)c1ccccc1`, for which the Potency result in [1], in [6], in [11] and in assay [14] was “inactive” throughout. Besides, the outcome in [2], in assay [3], in [4], in assay [5], in [7] and in assay [8] was inactive. The outcome in assay [9], in assay [10], in [12], in assay [13] and in [15] was inactive.
On to `COC(=O)C1CC(=O)C(C(=O)OC)CC1=O` (stereo not drawn), for which the viability change, negative = cytotoxic is 3.99% [at 6.95 µM] in assay [2] and 2.24% [at 6.97 µM] in assay [9]. For the same molecule, the activation in [3] is 0.23% [at 6.95 µM]; in assay [5], 4.12% [at 6.95 µM]; in [10], 1.04% [at 6.97 µM]; in assay [11], 10.5% [at 6.98 µM]. Moreover, the activity, negative = cytotoxic in assay [4] was 4.94% [at 6.95 µM]. In addition, the activity change, negative = cytotoxicity in assay [6] was 4.71% [at 6.95 µM]; in assay [12], 8.97% [at 6.97 µM]; in assay [13] it was 3.23% [at 8.39 µM]. Moreover, the activity, negative = cytotoxicity in [7] was 6.36% [at 8.39 µM]. Besides, the activity change, negative = inhibition in assay [8] was 0.663% [at 8.39 µM]. The activity, negative = inhibition in assay [15] was -2.77% [at 8.39 µM].
For `CCCCCCOc1ccccc1C(N)=O`, the Potency entry in [1], in [6] and in assay [11] was “inactive” each time. In addition, the molecule was called inactive in [2], in [3], in assay [4], in assay [5], in assay [7] and in assay [8]. For the same molecule, the outcome in [9], in [10], in assay [12], in [13] and in assay [15] was inactive. In addition, the Potency in [14] was 13.3 µM (active).
Regarding `CC(S)C(=O)NCC(=O)O` (stereo not drawn), the Potency result in assay [1], in assay [6] and in [11] was “inactive” each time. The call in assay [3], in assay [4], in assay [5], in assay [7], in [8] and in [9] was inactive. Besides, the result in assay [10], in assay [12], in [13] and in [15] was inactive.
Turning to `CCCCCCCCCC(C)=O`, the Potency result in [1], in assay [6] and in assay [11] was “inactive” throughout. In addition, the outcome in assay [2], in assay [3], in [4], in assay [5], in assay [7] and in assay [8] was inactive. For the same molecule, the molecule was called inactive in assay [9], in assay [10], in [12], in assay [13] and in [15].
`Cc1ccccc1C(=O)Nc1ccc(C(=O)N2CCCC(N(C)C)c3ccccc32)cc1` (stereo not drawn): the Potency entry in assay [1], in assay [6], in assay [11] and in assay [14] was “inactive” each time. Also, the result in [2], in assay [3], in [4], in assay [5], in assay [7] and in assay [8] was inactive. The molecule was called inactive in [9], in assay [10], in assay [12] and in assay [13].
As to `C[C@H](CCC(=O)O)[C@H]1CC[C@H]2[C@@H]3C(=O)C[C@@H]4CC(=O)CC[C@]4(C)[C@H]3CC(=O)[C@]12C`, the Potency entry in assay [1], in [6] and in [11] was “inactive” throughout. For the same molecule, the molecule was classed as inactive in assay [3], in [4], in [5], in assay [7], in assay [8] and in assay [9]. The call in assay [10], in assay [12] and in [13] was inactive.
As for `CC(C)CC(C)CC(C)CC(C)COC(=O)c1ccccc1C(=O)OCC(C)CC(C)CC(C)CC(C)C` (stereo not drawn), the Potency result in assay [1], in assay [6] and in assay [11] was “inactive” throughout. Moreover, the molecule was called inactive in [3], in assay [4], in assay [5], in assay [7], in [8] and in assay [9]. In addition, the molecule was called inactive in [10], in assay [12], in assay [13] and in assay [15].
